Bioassay records deposited in PubChem BioAssay by Broad Institute.
CDK5 inh – CDK5/p35 (human) kinase inhibition. hit rate 0.01% among 330,000. inhibition, % at 10 µM. Recombinant CDK5/p35, ADP-Glo luminescence, 60 min. Q00535+Q15078. AID 488839;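 active means highest replicate inhibition of at least 50% and at least 75% of replicates reaching 50%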
Target sequence (Q00535 whole entry, looked up): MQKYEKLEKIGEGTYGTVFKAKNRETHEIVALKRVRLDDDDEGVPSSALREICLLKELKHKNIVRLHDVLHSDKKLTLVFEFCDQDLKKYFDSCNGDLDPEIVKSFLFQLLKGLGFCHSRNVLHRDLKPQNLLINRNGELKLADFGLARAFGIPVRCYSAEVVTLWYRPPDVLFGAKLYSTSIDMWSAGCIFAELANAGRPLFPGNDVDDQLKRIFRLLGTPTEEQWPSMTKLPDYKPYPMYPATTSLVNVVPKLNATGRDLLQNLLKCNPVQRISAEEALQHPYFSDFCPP
Target sequence (Q15078 whole entry, looked up): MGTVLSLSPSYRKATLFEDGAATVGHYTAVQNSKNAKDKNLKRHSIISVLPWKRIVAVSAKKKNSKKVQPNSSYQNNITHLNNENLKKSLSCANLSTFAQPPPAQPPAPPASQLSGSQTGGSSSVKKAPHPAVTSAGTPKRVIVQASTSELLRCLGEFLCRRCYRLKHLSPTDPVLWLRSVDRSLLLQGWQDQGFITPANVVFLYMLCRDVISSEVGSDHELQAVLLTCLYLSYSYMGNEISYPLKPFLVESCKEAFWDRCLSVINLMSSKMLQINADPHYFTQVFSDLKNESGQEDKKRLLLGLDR
PglD inh – inhibitors of Campylobacter jejuni PglD acetyltransferase | hit rate 0.098% among 360,000 | purified PglD enzyme, DTNB colorimetric CoA detection | inhibition, % at 12.5 µM; in the data active means inhibition above about 16%, passing the limit was not always enough
FGF22 binding – shifts melting point of recombinant human FGF22; Q9HCT0; recombinant FGF22 thermal shift, SYPRO orange fluorescence; percent of sucrose octasulfate shift, DMSO zero; activity (Tm shift, normalised), % at 9.99 µM; hit rate 1.5% among 340,000; AID 651658;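 active means mean Tm shift, scaled 0 neutral to 100 positive control, at about 1.3% or above, every replicate too, limit read from the data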
dFosB act – mouse delta FosB homodimer activation; purified delta FosB, TAMRA-CDK5 oligo fluorescence polarization; percent of positive-control signal above neutral wells; P13346; hit rate 0.99% among 340,000; AID 493131; activation, % at 25 µM;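 active means mean activation above about 17%, with every replicate also reaching it, limit read from the data, passing the limit was not always enough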
SIRT5 block – blocks human SIRT5 desuccinylation of peptide; hit rate 1.1% among 330,000; AID 652115; Purified SirT5, succinyl-peptide AMC, trypsin-coupled fluorescence; Q9NXA8; inhibition, % at 15 µM; in the data active means inhibition above about 15%
PvdQ inh – blocks Pseudomonas aeruginosa PvdQ acylase activity | purified PvdQ acylase, fluorescence plate reader | inhibition, % at 10 µM | hit rate 0.063% among 340,000; in the data active means inhibition above about 30%, passing the limit was not always enough
Of the large screens only hits and unclear results are named; the others gave an inactive call; ! = not confirmed by another sample. The list is not random: actives were taken first. Their share in the collection is about 2.8%.

Clc1ccc2c(N/N=C/c3cccc(Br)c3)ccnc2c1	dFosB act 52 (no result: SIRT5 block)
COc1ccc(-c2[nH]ncc2/C=N/NC(=O)c2ccc(Br)cc2)c(OC)c1	none (no result: SIRT5 block)
CC(=O)Nc1ccc(C=NNc2ccc([N+](=O)[O-])cc2S(=O)(=O)Nc2ccccc2C(=O)O)cc1	SIRT5 block 26
O=[N+]([O-])c1ccc(-c2ccc(/C=N/Nc3nc(NCc4ccccc4)nc(N4CCOCC4)n3)o2)cc1	dFosB act 21 (no result: PglD inh, FGF22 binding, SIRT5 block)
COc1cccc(/C=C2/Sc3ccc(C(=O)NCCN4CCCC4)cc3NC2=O)c1	dFosB act 36
C[C@@H]1CCCCO[C@H](CN(C)C(=O)c2ccncc2)[C@H](C)CN([C@H](C)CO)C(=O)c2cc(NS(=O)(=O)c3cn(C)cn3)ccc2O1	FGF22 binding 1.7 (no result: CDK5 inh, dFosB act, PvdQ inh)
O=C(Cn1nc(-c2ccc(F)cc2)ccc1=O)Nc1ccc2c(c1)OCCO2	none
COc1cc(/C=C(/C#N)c2nc3ccccc3[nH]2)ccc1OCC(=O)Nc1ccccc1C	none
CC(C)NC(=O)Nc1ccc2c(c1)C(=O)N([C@@H](C)CO)C[C@H](C)[C@H](CN(C)Cc1ccncc1)O2	none (no result: CDK5 inh, dFosB act, PvdQ inh)
O=[N+]([O-])c1ccc(Nc2nc(N/N=C\c3ccc4c(c3)OCO4)nc(N3CCCCC3)n2)cc1	dFosB act 63 (no result: FGF22 binding, SIRT5 block)
Cn1cnc(S(=O)(=O)N[C@H]2CC[C@@H](CC(=O)NCC3CC3)O[C@@H]2CO)c1	none (no result: CDK5 inh, PglD inh, FGF22 binding, dFosB act, PvdQ inh)
COc1ccccc1OCC(=O)N/N=C1/C=C(C)CC1	FGF22 binding 43 (no result: PglD inh)
CC(C)CC#Cc1ccc2c(c1)O[C@@H](CN(C)C(=O)C1CCCCC1)[C@@H](C)CN([C@H](C)CO)S2(=O)=O	SIRT5 block 22 (no result: CDK5 inh, dFosB act, PvdQ inh)
Cc1ccc(NCC(=O)N/N=C/c2cccc(Br)c2)cc1	SIRT5 block 15.6
COc1ccc(CNCC(O)(c2ccccc2)c2ccccc2)cc1	none
Clc1ccc2c(N/N=C/c3ccccc3Br)ccnc2c1	dFosB act 46
O=c1ccc(-c2nc3ccccc3n2Cc2ccccc2Cl)c[nH]1	FGF22 binding 43 (no result: PglD inh)
CCC(=O)N(C)C[C@@H]1Oc2cc(-c3cccc(OC)c3)ccc2S(=O)(=O)N([C@@H](C)CO)C[C@H]1C	none (no result: CDK5 inh, dFosB act, PvdQ inh)
CC1(C)OC(=O)C=C[C@]2(C)[C@H]3CC[C@@]4(C)[C@H](c5ccoc5)OC(=O)[C@H]5O[C@]54[C@]3(C)C(=O)C[C@@H]12	FGF22 binding 17 (no result: SIRT5 block)
COCCNC(=O)C[C@H]1C[C@@H]2c3cc(NS(=O)(=O)c4ccccc4)ccc3O[C@@H]2[C@@H](CO)O1	none (no result: CDK5 inh, dFosB act, PvdQ inh)
O=C(C[C@H]1CC[C@@H]2[C@H](COC[C@@H](O)CN2C(=O)Nc2ccc(F)cc2)O1)NCCc1ccncc1	none (no result: CDK5 inh, dFosB act, PvdQ inh)
COc1ccc(C2=Nn3c(nnc3-c3ccccc3F)SC2)cc1OC1CCOC1 (stereo not drawn)	none (no result: SIRT5 block)
O=c1[nH][nH]c(-c2ccccc2)c1C=Nc1ccc(C(F)(F)F)cc1	FGF22 binding 44
c1ccc(Nc2c3c(nc4ccccc24)CCC3)cc1	none (no result: PglD inh)
O=C(N[C@H]1CC[C@H](CCn2cc(-c3ccccc3F)nn2)O[C@H]1CO)c1ccc2c(c1)OCO2	none (no result: CDK5 inh, dFosB act, PvdQ inh)
CCCC#Cc1ccc([C@@H]2[C@H](CO)N3CCCCN(C(=O)NC4CCCC4)C[C@@H]23)cc1	none (no result: CDK5 inh, dFosB act, PvdQ inh)
C/C=C/c1ccc([C@@H]2[C@@H](CO)N(S(C)(=O)=O)C23CN(C(=O)CC)C3)cc1	none (no result: CDK5 inh, PglD inh, dFosB act, PvdQ inh)
CN(CCc1cnn(C)c1)C(=O)CCc1nnc(CCCc2ccccc2)o1	FGF22 binding 43 (no result: PglD inh)
O=C1COc2ccc(-c3n[nH]c(=O)c4ccccc34)cc2N1	FGF22 binding 43.2 (no result: PglD inh)
C/C=C/c1ccc2c(c1)O[C@H](CN(C)C(=O)C1CCOCC1)[C@@H](C)CN([C@@H](C)CO)S2(=O)=O	none (no result: CDK5 inh, dFosB act, PvdQ inh)
CN1CCN(C(=O)c2ccc(F)c(F)c2)CC1	none
COc1ccccc1NC(=O)N[C@@H]1CC[C@H](CCNS(=O)(=O)c2ccc(Cl)cc2)O[C@@H]1CO	SIRT5 block 26 (no result: CDK5 inh, dFosB act, PvdQ inh)
Cc1ccc(S(=O)(=O)NCC[C@@H]2CC[C@H](NC(=O)CCN3CCCCC3)[C@@H](CO)O2)cc1	SIRT5 block 17 (no result: CDK5 inh, dFosB act, PvdQ inh)
Cc1nc2nc(C)c(C)nc2nc1C	FGF22 binding 43 (no result: CDK5 inh, dFosB act, SIRT5 block, PvdQ inh)
CCC(=O)Nc1ccc2c(c1)C(=O)N(C)[C@H]1CC[C@@H](CC(=O)NCC3CC3)O[C@@H]1CO2	none (no result: CDK5 inh, dFosB act, PvdQ inh)
O=C(NC1CCCCC1)[C@@H]1[C@@H](CO)[C@@H]2Cn3c(cccc3=O)[C@@H]2N1CC1CCCC1	SIRT5 block 21 (no result: CDK5 inh, PglD inh, FGF22 binding, dFosB act, PvdQ inh)
CCN1CCN(C(=O)C(C)Nc2ccc(OC)cc2OC)CC1 (stereo not drawn)	SIRT5 block 15.2
Cc1cccc(-c2ccc([C@H]3[C@H]4CN(S(=O)(=O)c5cccc(C)c5)CCCCN4[C@H]3CO)cc2)c1	FGF22 binding 18.5 (no result: CDK5 inh, dFosB act, PvdQ inh)
O=C(C[C@H]1CC[C@H]2[C@@H](COC[C@@H](O)CN2S(=O)(=O)c2ccccc2F)O1)NCc1ccccc1F	none (no result: CDK5 inh, dFosB act, PvdQ inh)
C[C@@H]1CN([C@@H](C)CO)C(=O)c2cc(NC(=O)CCC(F)(F)F)ccc2O[C@@H](C)CCCCO[C@H]1CN(C)Cc1ccc(Cl)c(Cl)c1	none (no result: CDK5 inh, dFosB act, PvdQ inh)
Cc1cccc(C(=O)Nc2ccc(C(=O)N/N=C/c3ccc4c(c3)OCO4)cc2)c1	none
N[C@@H](Cc1ccc(O)c(O)c1)C(=O)O	SIRT5 block 15
COCCN(C(=O)COC(=O)c1cc2c(s1)CCC2)c1c(N)n(Cc2ccccc2)c(=O)[nH]c1=O	SIRT5 block 15
O=c1nc2cccc3c2=c(/c1=C(\O)c1ccccc1)c1ccccc1c3=O	FGF22 binding 44
O=C(C[C@@H]1C[C@H]2c3cc(NC(=O)CC4CC4)ccc3O[C@H]2[C@H](CO)O1)NCc1cccnc1	none (no result: CDK5 inh, dFosB act, PvdQ inh)
Cc1noc(C)c1NC(=O)Nc1ccc2c(c1)CC(=O)N([C@H](C)CO)C[C@@H](C)[C@@H](CN(C)S(=O)(=O)c1ccccc1)O2	none (no result: CDK5 inh, dFosB act, PvdQ inh)
Cc1cc(C)nc(N(C#N)Cc2cccc([N+](=O)[O-])c2)n1	PvdQ inh 36 (no result: PglD inh, FGF22 binding, SIRT5 block)
C[C@@H]1CN([C@@H](C)CO)C(=O)c2cc(NS(=O)(=O)c3cn(C)cn3)ccc2O[C@@H](C)CCCCO[C@H]1CN(C)C(=O)Cc1ccccc1	SIRT5 block 16.7 (no result: CDK5 inh, dFosB act, PvdQ inh)
Cn1nc(C(=O)NCC(=O)Nc2ccc(F)c(F)c2)ccc1=O	none (no result: CDK5 inh, dFosB act, SIRT5 block, PvdQ inh)
C[C@H]1CN([C@@H](C)CO)C(=O)c2cc(NC(=O)Nc3ccc(C(F)(F)F)cc3)ccc2O[C@@H]1CN(C)Cc1ccccc1	FGF22 binding 27 (no result: CDK5 inh, dFosB act, PvdQ inh)
CCN1CCN(c2ccc(S(=O)(=O)N3CCCCC3)cc2NC(=O)/C=C/c2ccc([N+](=O)[O-])cc2)CC1	dFosB act 52
